Measurements: ChEMBL document CHEMBL4513216, “Probing the Open Global Health Chemical Diversity Library for Multistage-Active Starting Points for Next-Generation Antimalarials” (ACS Infect Dis, 2020)
Among all 69,000 compounds or so, about 8,600 (12%) showed an effect of 50% or more. Only a selection was taken, and strong results are over-represented in it overall.

What follows are compounds tested on Plasmodium berghei (assay: Screen against P. berghei liver stage (PbLuc), transformed with Luciferase, at 10uM). Conditions: tested at 10 uM.
Format: functional, HepG2

Row | Structure (SMILES) | INHIBITION
1 | Cc1cc(C(=O)NC(C)CC(=O)c2cccs2)n(C)n1 (centres undefined) | -18.8%
2 | COC(=O)C(C)(C)S(=O)(=O)c1ccc(Br)cc1 | -1.15%
3 | COc1cccc2c1ccn2CCNC(=O)C1CCC1 | -46.8%
4 | CCOc1ccc(-c2nc(CN(C)Cc3c(C)noc3C)cs2)cc1 | 88.5%
5 | Cc1nc(CN2CCCC(CCc3ccc(F)cc3F)C2)c[nH]1 (centres undefined) | 33.5%
6 | Cc1cc(NC(=O)Cc2ccc3c(c2)OCO3)n(C)n1 | 13.2%
7 | O=C(CN1CCC[C@@H]1C(=O)O)NCCOc1cccc(C(F)(F)F)c1 | -0.18%
8 | Cc1cc(CC(C)Nc2ncc(C)c(N(C)C)n2)[nH]n1 (centres undefined) | 63.7%
9 | O=C(c1cc[nH]n1)N1CCOCC2(C1)CN(c1ccccc1)C(=O)CO2 (centres undefined) | -14.2%
10 | O=S(=O)(NCC1COCc2c(-c3ccncc3)nnn2C1)C1CC1 (centres undefined) | 18.3%
11 | CC(C)(C)c1cc(C(=O)N2CCOC(c3cnccn3)C2)[nH]n1 (centres undefined) | 12.15%
12 | O=C(NCCn1ccc(-c2ccncc2)n1)c1ccc2c(c1)OCO2 | 64.5%
13 | O=C(CCc1cccnc1)N1CCC2(CCN(CC3CCCC3)C2)C1 (centres undefined) | -7.2%
14 | CC(CN1CCOCC1)NC(=O)N(C)Cc1ccc(Cl)s1 (centres undefined) | -12.6%
15 | CCCc1n[nH]c(C2CN(CCCS(=O)(=O)N(C)C)CCO2)n1 (centres undefined) | -21.7%
16 | CN(C)c1ncc(I)c(C2CCCCN2C)n1 (centres undefined) | -0.232%
17 | CN(C)c1ncnc2c1CCN(CC1CCOC1)CC2 (centres undefined) | 19.9%
18 | CC(C)(C)c1ccc(OCC(=O)O)c(CN2C[C@H]3CC(O)C[C@H]3C2)c1 (some centres undefined) | 40.55%
19 | CCc1nnc(CN2CCC(c3nc4cc(Cl)ccc4o3)CC2)o1 | 33.8%
20 | O=C(c1ccc[nH]1)N1C[C@H](OCc2ccccn2)[C@H]2COC[C@H]21 | 64.8%
21 | COc1ccc(C2CCN(Cc3cscn3)CC2)cc1 | 37.7%
22 | Cn1c(C2CCCN2C(=O)CN2CSCC2=O)nc2ccccc21 (centres undefined) | 59.3%
23 | CCn1ccnc1CN1CCCC(CO)(CCCc2ccccc2)C1 (centres undefined) | 3.68%
24 | N#CCCn1cnc2c(F)cc(Br)cc2c1=O | 53.9%
25 | CN1CCCc2cc(CNC(=O)c3ccncc3)ccc21 | 63.9%
26 | CC(NC(=O)N1CCCN(C)CC1)c1ccc(S(N)(=O)=O)cc1 (centres undefined) | -5.22%
27 | CCn1nc2c(cc1=O)CN(Cc1nc(-c3cccnc3)no1)CC2 | -56.575%

Row | Structure (SMILES) | INHIBITION
28 | Cn1c(CN2CCOC(CCc3ccncn3)C2)nc2ccccc21 (centres undefined) | 38.8%
29 | CCOC(=O)CC(C)Nc1nc(C2CCCC2)nc2c1cnn2C (centres undefined) | 61%
30 | Cc1cc(-c2cnn(CCNC(=O)c3cccnc3)c2C2CC2)on1 | 38.7%
31 | CCN(Cc1ccncc1)CC1(O)CCN(C(=O)c2ccccc2C)C1 (centres undefined) | 23.2%
32 | O=C(N[C@@H]1CCC[C@@H](n2ccnc2)[C@@H]1O)c1ccc2c(c1)CCCC2 | 38.2%
33 | CC(C)CNc1nccc(-c2cnc3sc(Cl)cn3c2=O)n1 | 2.6%
34 | O=C1OCCC1N1CCN(c2ccc(O)cc2)CC1 (centres undefined) | 43.1%
35 | O=C(Cn1cc(-n2cccc2)cn1)NCC1CCC1 | 55.6%
36 | CSCC[C@@H]1CN2CCC[C@H]2CN1Cc1coc2ccc(Cl)cc2c1=O | 7.11%
37 | CCc1nc(-c2ccc(NC(=O)N3CCCC3)cc2)no1 | -81%
38 | O=C(NCC1CC1)[C@H]1CN(Cc2nccs2)C[C@H]2OCC[C@@H]12 | 17.7%
39 | COc1c(C2CCCN2C(=O)c2nccnc2N)c(C)nn1C (centres undefined) | 14.1%
40 | Cc1ccccc1CN(CCN(C)C)Cc1ccccc1C(=O)O | 2.18%
41 | CCn1cnnc1CNC(=O)N1CCOC(c2ccccc2Cl)C1 (centres undefined) | 17.5%
42 | COc1ccc(-n2ccc(C(=O)NCCn3ccnc3)n2)cc1 | 5.9%
43 | O=C(c1ccsc1)N1CCN(CC(O)c2cccc(F)c2)CC1 (centres undefined) | 40.6%
44 | c1cnn(CCNCc2cnc(N3CCCC3)nc2)c1 | -1.04%
45 | CN(C)c1ncnc2c1CCN(CC1CCOCC1)CC2 | 64.9%
46 | CC(=O)N1C[C@H](NC(=O)c2ccnc(N)c2)[C@@H](C(C)C)C1 | 19.1%
47 | CNC(=O)CCCNCc1c(C)nn(CC(C)C)c1N(C)C | 53.3%
48 | O=C(CCn1cncn1)NCC(c1ccco1)N1CCCC1 (centres undefined) | -49.5%
49 | O=C(C1CCOCC1)N1C[C@@H]2C[C@@H](c3nc(C4CC4)cs3)O[C@@H]2C1 | 31.8%
50 | COc1ncc(-c2ccc(NC(C)=O)cc2)c(OC)n1 | 14%
51 | O=C(c1cc(C2CCCCN2C(=O)C2CCC2)n[nH]1)N1CCOCC1 (centres undefined) | -22.6%
52 | COc1cccc([C@H]2CN(C(=O)c3cc(C)on3)C[C@@H]2N)c1 | 23.5%
53 | CCc1cc(=O)[nH]c(SCc2ccccn2)n1 | -35.5%
54 | CCc1nc2n(n1)CC(NCC1=Cc3ccc(OC)cc3OC1)CC2 (centres undefined) | 32.3%
